The values that follow come from PubChem BioAssay AID1345083 (National Center for Advancing Translational Sciences (NCATS), 2018).

The campaign covered roughly 94,000 compounds. About 6,200 (6.6%) were called active. Another 31% or so got no clear call; they are omitted. The sample holds actives, similar compounds and a random draw of the others, so the mix is not that of the screen. Calls follow the shape of the dose curve; as a rule, active = well fitted inhibition curve with a large enough effect; inconclusive = small, poorly fitted or top-dose-only effect; inactive = flat fitted curve, though single readings scatter.
% is scaled to controls: 0 for no effect and ±100 for the full control effect; potency is read from the fitted curve at half-maximal effect.

The test can be described thus: Cytotoxic Profiling in HEK 293 Cell Line of Diverse Libraries Using Quantitative High-Throughput Screening. Also: nearly all actives have a fitted effect of over 60% in size. The note with it: HEK 293 viability, ATP luminescence (CellTiter-Glo), 48-72 h; series mostly up to 115 µM; activity change, negative = cytotoxicity: at the top concentration. An excerpt:
Cell-based phenotypic screening is a commonly used approach to discover biological pathways, novel drug targets, chemical probes and high-quality hit-to-lead molecules. Many hits identified from high-throughput screening campaign are ruled out through a series of follow-up potency, selectivity/specificity, and cytotoxicity assays. Prioritization of molecules with little or no cytotoxicity for a more in-depth downstream evaluation influence the future direction of projects, so cytotoxicity profiling of the screening libraries at early stage is essential for increasing the likelihood of candidate success. In this study, we analyzed results from a cell-based cytotoxicity screening campaign, comprising nearly 10,000 compounds in NCATS annotated libraries, and over 100,000 compounds in a diversity library, evaluated in four normal cell lines (HEK 293, NIH 3T3, CRL-7250 and HaCat) and a cancer cell line (KB 3-1, a HeLa subline) with overall screening outcomes, hit rates, pan-activity and selectivity. For the annotated library, we also examined the primary targets and mechanistic pathways regularly associated with cell death. To our knowledge, this is the first study to use high-throughput screening to profile large libraries for cytotoxicity assessment in both normal and cancer cell lines. In summary, the results generated here constitutes a valuable resource for the scientific community and provides insight on identifying cytotoxic compounds with particular mechanisms of action, and prioritizing compounds with suitable cytotoxicity profile for further evaluation.
HEK 293 cells were seeded into white 1536-well plates using a Multidrop Combi peristaltic dispenser (ThermoFisher, Waltham, MA) at a density of 250 cells/well in 5 uL of medium respectively. A pintool (Kalypsys) was used to transfer 23 nL of compound solution to the 1536-well assay plates. After 48 or 72 hr incubation at 37 degree Celsius, 5% CO2 and 95% humidity, 2.5 uL of CellTiter-Glo (Promega) was dispensed into each well using a dispenser (Aspect Automation, St. Paul, MN) with solenoid valves (Lee Valves, Westbrook CT). Plates were left at room temperature for 10 min before imaging the ATP-coupled luminescence using a ViewLux microplate imager (PerkinElmer, Waltham, MA).
On the technique in general: Cellular ATP, detected with luciferase, serves as a proxy for viable cell number.
With `O=C1NC2(Cc3ccccc31)CN([S+](=O)([O-])c1cccc(C(F)(F)F)c1)C2`, the “activity change, negative = cytotoxicity” value is -6.46% (inactive).
With `CN(C)c1ccc(CNCC2(COc3ccc(S(C)(=O)=O)cc3)C[C@@H](O)[C@@H](O)C2)cc1` (some centres not stated), the call was inactive.
For `COc1ccc(CNC(=O)Cn2cccc2-c2nc(-c3ccc(F)cc3)no2)cc1`, the “activity change, negative = cytotoxicity” value was -3.89% (inactive).
The same measure, in the same setting: then `Cc1ccc(N2CC(Cc3ccccc3)N(C(=O)c3ccnn3C)CC2=O)cc1` (configuration not stated), with -1.24% (inactive).
As to `C#CCNC(=O)C1CCN(Cc2ccccc2-c2ccccc2F)CC1`, the “activity change, negative = cytotoxicity” value was -26.1% (inactive).
On to `COc1cc2c(cc1C(=O)N1CCC3(CCCN(C)C3=O)C1)CCC2` (configuration not stated), for which the “activity change, negative = cytotoxicity” value was -14% (inactive).
As to `CC(C)CC(=O)N1CCC(Oc2ccccc2-c2nc(C3CCOCC3)no2)C1` (configuration not stated), the “activity change, negative = cytotoxicity” value was -37.7% (inactive).
The same measure, in the same setting: then `Cn1ncc2c(C(=O)NCc3ccc(C(F)(F)F)cc3)cc(C3C=C(C(F)(F)F)C=CC3)nc21` (configuration not stated), with -19.9% (inactive).
For `Cn1nnc(-c2ccc(C(=O)N3CCC4(CCCO4)CC3)cc2)n1`, the “activity change, negative = cytotoxicity” value was -4.78% (inactive).
Take `COc1ccc(CNC(=O)c2cc3n(n2)CC(c2ccc4c(c2)OCO4)OC3)c(OC)c1` (configuration not stated): the Potency is 35.5 µM (active).
With `Cc1noc(C)c1[S+](=O)([O-])N1CCn2c(nnc2C2CCCNC2)C1` (configuration not stated), the “activity change, negative = cytotoxicity” value is -2.98% (inactive).
In the case of `Cc1ccccc1CN1Cc2nc(NCc3ccncc3)ccc2OCC1=O`, the Potency is 89.1 µM (active).
On to `O=[S+]([O-])(c1ccccc1)N1CCCC2(CC(c3ccccn3)=NO2)C1` (configuration not stated), for which the “activity change, negative = cytotoxicity” value is -4.29% (inactive).
As for `CC(=O)N1CCCN(C(=O)c2cnc3c(c2)N(C(=O)Cc2ccc(C(C)C)cc2)CCC3)CC1`, the “activity change, negative = cytotoxicity” value was -27.9% (inactive).
As to `CN(C)c1cccc(-c2cnc(Nc3ccc(N4CCOCC4)cc3)c3c2CCO3)c1`, the Potency was 22.4 µM (active).
Still for that read-out and setting: then `Cc1noc(C)c1[S+](=O)([O-])N1CCCC(C(=O)N2CCC(c3ccccc3)CC2)C1` (configuration not stated), with 44.7 µM (active).
As for `CCN(CC)C(=O)N1CCCC(c2nc(CCOCC3CCOCC3)no2)C1` (configuration not stated), the call was inactive.
As to `Cc1ccc(CCN2CCCCC23Cc2ccccc2CN(C(=O)CCCC(=O)O)C3)cc1` (configuration not stated), the “activity change, negative = cytotoxicity” value is 3.09% (inactive).
On to `COc1ccc(-c2cc(N3CCCC(NC(=O)c4cc(F)ccc4Cl)C3)n[nH]2)cc1` (configuration not stated), for which the Potency is 28.2 µM (active).
As for `Cc1nn2c(c1-c1ccccc1C(C)C)N(C(=O)c1cnccn1)CCC2`, the “activity change, negative = cytotoxicity” value is -10.1% [at 172 µM] (inactive).
As for `O=C1NCCCCCCN(S(=O)(=O)c2cccs2)[C@H]2CCCC[C@@H]12`, the call was inactive.
For `CC(=O)N1CC2(CCN(CCCn3ccnc3C)CC2)CC1C(=O)O` (configuration not stated), the compound was classed as inactive.
Regarding `O=C(c1ccc(F)cc1)N1CCN(C(=O)c2nc3cccnc3n(C3CCCC3)c2=O)CC1`, the “activity change, negative = cytotoxicity” value is -11.6% (inactive).
In the case of `O=C(c1ccc(F)cc1)N1CCC2(CC1)CC(OCC1CC1)CCO2` (configuration not stated), the outcome was inactive.
As for `Cc1ccc(-c2cn3cc(C(=O)NCc4cccnc4)nc3s2)cc1`, the Potency is 44.7 µM (active).
`COC[C@@H]1CN(Cc2c(C)n[nH]c2C)C[C@H]1c1nc(C)no1`: the compound was called inactive.
For the compound `COc1ccc(-n2nc(C)c([C@H]3C=C[C@@H](OC(=O)Nc4cccc(F)c4)C3)c2C)cc1`, the Potency is 20 µM (active).
Consider `CN(C)C(=O)N1CCN(C(=O)c2cccc(-c3ccccn3)c2)CC1`, for which the “activity change, negative = cytotoxicity” value was -14.7% [at 172 µM] (inactive).
As to `CN(C)C(C(=O)N1CCC(N2CCSCC2)CC1)c1cccc(F)c1` (configuration not stated), the “activity change, negative = cytotoxicity” value is 2.08% (inactive).
As to `Cc1cccc(C(=O)N2C[C@@H](F)C[C@H]2C(=O)N2CCCCC2)c1`, the “activity change, negative = cytotoxicity” value is 1.93% (inactive).
For the compound `CN(C)C[C@@H]1CN(C)C[C@H]1NC(=O)c1ccnnc1`, the “activity change, negative = cytotoxicity” value is -2.4% (inactive).
As for `CC1(C)[C@H](Cc2cc(CCO)on2)C[C@@H]1NCC1CC1`, the “activity change, negative = cytotoxicity” value is -3.06% [at 230 µM] (inactive).
For the compound `CC(C)C[C@@H]1N[C@H](C(=O)NCc2ccc(F)cc2)Cc2cn(C)c3cccc1c23`, the Potency was 70.8 µM (active).
With `CC(C)NC(=O)C1CCc2nnc(CNC(=O)c3ccc(Cl)cc3Cl)n21` (configuration not stated), the “activity change, negative = cytotoxicity” value was -16.9% (inactive).
With `CCc1noc(-c2cccn3c(CNC(=O)c4cccc(Cl)c4)nnc23)n1`, the “activity change, negative = cytotoxicity” value was -11.2% (inactive).
As to `Cc1cc2ncc(C(=O)NCc3cccnc3)cn2n1`, the “outcome” value is “inactive [at 172 µM]”.
Regarding `COc1ccccc1N1CCCc2ncc(C(=O)N3CCCC[C@@H]3c3ccccc3)cc21`, the Potency is 89.1 µM (active).
For the compound `CC(=O)NCC(=O)N1Cc2ccccc2CC2(CCCN2Cc2cccnc2)C1` (configuration not stated), the “activity change, negative = cytotoxicity” value was -9.93% (inactive).
As for `C#CCN[C@@H]1C[C@@H]2c3[nH]c4ccccc4c3C[C@@H](C(=O)OC)N2[C@H](c2ccc(F)cc2)C1`, the Potency was 31.6 µM (active).
On to `COc1cccc(NC(=O)c2cnc3n[nH]c(-c4ccc(OC)cc4C)c3n2)c1`, for which the Potency was 100 µM (active).
Regarding `COc1ccc(-c2cc(C[C@H]3CNCC[C@H]3CC(=O)NCCN(C)C)no2)cc1`, the compound was called inactive.
As for `N#Cc1ccc(-c2nc(C(=O)NC3CCCCCC3)no2)cc1`, the “activity change, negative = cytotoxicity” value was 5.1% (inactive).
Still for that read-out and setting: then `O=C(Cn1cccc1-c1nc(-c2ccc(F)cc2)no1)Nc1cc(F)cc(F)c1`, with -13.6% (inactive); and `Cc1nn(-c2ccccc2)c2c1C(C(C)C)N(C1CCN(C(=O)c3ccc(Cl)nc3)CC1)C2=O` (configuration not stated), with -23.4% (inactive).
As for `CC1=C[C@@H](CNCC(C)C)[C@H](C(C)C)C[C@H]1Cc1nc2c(C)cccc2[nH]1`, the Potency was 39.8 µM (active).
For `CN1CC2(CCN(C(=O)c3ccncc3)CC2)CC1C(=O)N1CCOCC1` (configuration not stated), the “activity change, negative = cytotoxicity” value is -3.04% (inactive).
Regarding `CC(=O)c1cc(CN2CCN(c3nnc(C(F)(F)F)s3)CC2)cs1`, the compound was classed as inactive.
In the case of `COc1cccc(CC(=O)N[C@@H]2C[C@H](Cn3cc(C4CC4)nn3)[C@@H](O)[C@H]2O)c1`, the “outcome” value was “inactive [at 172 µM]”.
Regarding `Cc1ccccc1C(=O)N1C(C(=O)NCC2CCCO2)COC12CCN(C(=O)c1cccs1)CC2` (configuration not stated), the “activity change, negative = cytotoxicity” value was -23.6% (inactive).
Turning to `CCCNC(=O)NC1CCN(C(=O)N2CC3CC(C2)[C@H]2CCCC(=O)N2C3)CC1` (some centres not stated), the “activity change, negative = cytotoxicity” value was 1.71% (inactive).
In the case of `CCn1nc(C)cc1C(=O)N1C[C@H]2OC(=O)N(CCCN3CCOCC3)[C@H]2C1`, the “activity change, negative = cytotoxicity” value was -26.4% (inactive).
On to `COc1cccc(CNC(=O)c2cc(-c3ccc(Cl)nc3)nc3c2cnn3C)c1`, for which the “activity change, negative = cytotoxicity” value was -8.6% (inactive).
